# Where “and” joins values, the source holds several entries; their conditions need not be identical. Equal entries are not always repeated. Inconclusive results are not listed. Where a call stands in place of a potency, no number is given. A structure can be active in one record and inactive in another. Calls of active or inactive are those of the source. The call rests on the fitted dose curve.
# What was measured:
# [1] = target: Acetylcholinesterase (Homo sapiens) (UniProt P22303); assay: Acetylcholinesterase (AChE) small molecule antagonists: colormetric cell-based qHTS assay (AID 1347395); further: nearly all actives have a fitted effect of over 30% in size; further: potency means the concentration at half of the fitted maximal effect
# Sequence of Acetylcholinesterase (Homo sapiens) (P22303 whole entry, looked up): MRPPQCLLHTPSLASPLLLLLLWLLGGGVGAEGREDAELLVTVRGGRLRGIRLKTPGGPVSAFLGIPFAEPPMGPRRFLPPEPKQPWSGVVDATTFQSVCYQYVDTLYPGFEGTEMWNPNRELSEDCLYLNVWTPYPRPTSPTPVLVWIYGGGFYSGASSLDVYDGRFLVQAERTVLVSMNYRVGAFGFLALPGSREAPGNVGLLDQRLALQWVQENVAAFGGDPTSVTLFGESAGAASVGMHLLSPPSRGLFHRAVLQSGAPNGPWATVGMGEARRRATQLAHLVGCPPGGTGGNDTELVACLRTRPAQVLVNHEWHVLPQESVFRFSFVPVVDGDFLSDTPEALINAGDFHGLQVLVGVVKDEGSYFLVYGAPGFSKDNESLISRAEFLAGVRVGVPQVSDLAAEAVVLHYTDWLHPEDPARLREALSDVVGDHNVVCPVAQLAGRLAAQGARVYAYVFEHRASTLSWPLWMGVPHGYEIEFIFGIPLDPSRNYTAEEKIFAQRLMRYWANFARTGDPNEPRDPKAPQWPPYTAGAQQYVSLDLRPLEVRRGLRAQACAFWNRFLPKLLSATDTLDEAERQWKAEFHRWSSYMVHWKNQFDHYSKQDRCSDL
# Procedure, shortened: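 Neuroblastoma line SH-SY5Y supplied the enzyme; cells were preincubated with compound for 30 min at 37 C and 5% CO2. Acetylthiocholine with DTNB was then added for 90 min at 37 C, and thiocholine was measured by colour.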
# [2] = target: Acetylcholinesterase (Homo sapiens) (UniProt P22303); assay: Acetylcholinesterase (AChE) small molecule antagonists: enzyme-based qHTS assay (AID 1347397); settings: Potency: AChE enzyme activity inhibition; outcome: AChE enzyme activity inhibition; further: nearly all actives have a fitted effect of over 55% in size; further: potency means the concentration at half of the fitted maximal effect
# Procedure, shortened: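 In this quantitative HTS, compounds from the Tox21 10K collection were preincubated 30 min at ambient temperature with recombinant human AChE dispensed at 50 mU/mL. Hydrolysis of acetylthiocholine was then followed for 10 min by DTNB colour development.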
# [3] = target: Acetylcholinesterase (Homo sapiens) (UniProt P22303); assay: Acetylcholinesterase (AChE) small molecule antagonists: fluorescence cell-based qHTS assay (AID 1347398); settings: Potency: AChE activity; outcome: AChE activity; further: nearly all actives have a fitted effect of over 50% in size; further: potency means the concentration at half of the fitted maximal effect
# Procedure, shortened: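 Cells (SH-SY5Y) attached overnight, were dosed with compound or DMSO vehicle for 30 min at 37 C, and then incubated 40 min at room temperature with acetylthiocholine and Thiolite Green; green fluorescence indexed AChE activity.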
# [4] = target: Acetylcholinesterase (Homo sapiens) (UniProt P22303); assay: Acetylcholinesterase (AChE) small molecule antagonists: enzyme-based qHTS assay with human liver microsomes (AID 1347399); settings: Potency: qHTS inhibition; outcome: qHTS inhibition; further: nearly all actives have a fitted effect of over 60% in size
# Procedure, shortened: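 Recombinant human AChE (50 mU/mL in the enzyme mix) and human liver microsomes (0.25 mg/mL final) were preincubated with compound and NADPH (0.25 mg/mL final) for 30 min at 37 C. Acetylthiocholine/DTNB was then added; thiocholine was read colorimetrically after 10 min at room temperature.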
SMILES,Potency [1],Potency [2],Potency [3],Potency [4]
O=Cc1ccccc1[N+](=O)[O-],inactive,inactive,inactive,inactive
CC(C)OC(=O)OCOP(=O)(CO[C@H](C)Cn1cnc2c(N)ncnc21)OCOC(=O)OC(C)C,inactive,inactive,inactive,inactive
C/C=C(\C)C(=O)OCCC(C)CCC=C(C)C (stereo not given),inactive,inactive,inactive,inactive
COC1CCC=CO1 (stereo not given),inactive,inactive,inactive,inactive
CCN(Cc1cccc(S(=O)(=O)O)c1)c1ccc(C(=C2C=CC(=[N+](CC)Cc3cccc(S(=O)(=O)O)c3)C=C2)c2ccccc2S(=O)(=O)[O-])cc1,inactive,inactive,inactive,inactive
Oc1cccc2cc3cccc(O)c3c(O)c12,inactive,inactive,inactive,inactive
CC/C(C)=N\O[Si](C)(O/N=C(\C)CC)O/N=C(\C)CC,inactive,inactive,inactive,inactive
O=C1O[C@H]([C@H](O)CO)C(O)=C1O,inactive,inactive,inactive,inactive
CC(C)CCCCCCc1ccc(O)cc1,inactive,inactive,inactive,inactive
CCC(C)CO (stereo not given),inactive,inactive,inactive,inactive
C[C@@H](O[C@H]1OCCN(Cc2n[nH]c(=O)[nH]2)[C@H]1c1ccc(F)cc1)c1cc(C(F)(F)F)cc(C(F)(F)F)c1,inactive,inactive,inactive,inactive
O=C(O)C[C@H](NC(=O)OCc1ccccc1)C(=O)O,inactive,inactive,inactive,inactive
CCCN(CCC)S(=O)(=O)c1ccc(C(=O)O)cc1,inactive,inactive,inactive,inactive
CC(C)NNC(=O)c1ccncc1,inactive,inactive,inactive,inactive
CCCO[Si](OCCC)(OCCC)OCCC,inactive,inactive,inactive,inactive
CCc1occc(=O)c1O,inactive,inactive,inactive,inactive
OC(CCN1CCCCC1)(c1ccccc1)c1ccccc1,inactive,inactive,inactive,inactive
Cc1c(NC(=O)c2cccnc2)c(=O)n(-c2ccccc2)n1C,inactive,inactive,inactive,inactive
Cc1ccc2oc(CN(Cc3ccccc3)C(=O)Nc3c(F)cc(F)cc3F)c(-c3ccc(Cl)cc3)c2c1,inactive,inactive,inactive,inactive
CCCCCCCC/C=C\CCCCCCCCOCCO,inactive,inactive,inactive,inactive
COc1ccc2c(c1)c(CC(=O)OC/C=C(\C)CC/C=C(\C)CCC=C(C)C)c(C)n2C(=O)c1ccc(Cl)cc1,inactive,inactive,inactive,inactive
CS(=O)(=O)c1ccc([C@@H](O)[C@@H](CO)NC(=O)C(Cl)Cl)cc1,inactive,inactive,inactive,inactive
CCN[C@H]1C[C@H](C)S(=O)(=O)c2sc(S(N)(=O)=O)cc21,inactive,inactive,inactive,inactive
CC(=O)O[C@H](CC(=O)[O-])C[N+](C)(C)C,inactive,inactive,inactive,inactive

SMILES,Potency [1],Potency [2],Potency [3],Potency [4]
CC1=CC(=O)CCC1,inactive,inactive,inactive,inactive
CCCCCCCCCCCCCC[N+](C)(C)Cc1ccccc1,64.3 µM (active) and inactive,64.3 µM (active),36.2 µM (active) and 30.9 µM (active) and 15.8 mM (active),inactive
CC(C)c1cccc(O)c1,inactive,inactive,inactive,inactive
C=C(C)[C@@H]1CC=C(C)CC1,inactive,inactive,inactive,inactive
COC(=O)CCCCC(=O)O,inactive,inactive,inactive,inactive
Cc1occc(=O)c1O,inactive,inactive,inactive,inactive
C[C@H]1C[C@H](O)c2ccsc2S1(=O)=O,inactive,inactive,inactive,inactive
CCn1c2ccccc2c2cc([N+](=O)[O-])ccc21,inactive,inactive,inactive,inactive
CCC(=O)O[C@]1(C(=O)CCl)[C@@H](C)C[C@H]2[C@@H]3CCC4=CC(=O)C=C[C@]4(C)[C@@]3(F)[C@@H](O)C[C@@]21C,inactive,inactive,inactive,inactive
Nc1c(Cl)cc(Cl)cc1[N+](=O)[O-],inactive,inactive,inactive,inactive
Nc1cc([N+](=O)[O-])ccc1C(=O)O,inactive,inactive,inactive,inactive
COCCOC[C@H](CC1(C(=O)NC2CCC(C(=O)O)CC2)CCCC1)C(=O)Oc1ccc2c(c1)CCC2 (stereo not given in full),inactive,inactive,inactive,inactive
OCCc1ccccc1,inactive,inactive,inactive,inactive
C=CCOC(=O)CCCCCCCC,inactive,inactive,inactive,inactive
CCCCOC(=O)C(=O)OCCCC,inactive,inactive,inactive,inactive
Cc1cc(Cc2cc(C)cc(C(C)(C)C)c2O)c(O)c(C(C)(C)C)c1,inactive,inactive,inactive,inactive
Cc1ncc(CO)c(C=O)c1O,inactive,inactive,inactive,inactive
Nc1nc(Cl)cc(Cl)n1,inactive,inactive,inactive,inactive
CC1=CCC(O)(C(C)C)CC1 (stereo not given),inactive,inactive,inactive,inactive
CCN(CCN)c1cccc(C)c1,inactive,inactive,inactive,inactive
CCCCCC1C(=O)CCC1CC(=O)OC (stereo not given),inactive,inactive,inactive,inactive
OCC1CCCO1 (stereo not given),inactive,inactive,inactive,inactive
O=C(O)c1cc(Cl)cc(Cl)c1O,inactive,inactive,inactive,inactive
C=C(C)CNCC,inactive,inactive,inactive,inactive

SMILES,Potency [1],Potency [2],Potency [3],Potency [4]
CCCCC/C=C/CC(=O)OC,inactive,inactive,inactive,inactive
CCCC(O)C(O)CO (stereo not given),inactive,inactive,inactive,inactive
O=C(O)c1ccc(OCCN2CCCCC2)cc1,inactive,inactive,inactive,inactive
CCCCN(C)C,inactive,inactive,inactive,inactive
CCCCCCCCNC(C)C(O)c1ccc(SC(C)C)cc1 (stereo not given),inactive,inactive,inactive,inactive
c1ccc2c(c1)ccc1cc3c(ccc4ccccc43)cc12,inactive,inactive,inactive,inactive
Cc1ccc(S(=O)(=O)NC(=O)NN2CCCCCC2)cc1,inactive,inactive,inactive,inactive
O=C(O)c1ccccc1C(c1ccc(O)cc1)c1ccc(O)cc1,inactive,inactive,inactive,inactive
O=C1CCC/C=C\CCCCCCCCCC1,inactive,inactive,inactive,inactive
CCCCN(CCCC)C(=O)N(CCCC)CCCC,inactive,inactive,inactive,inactive
CC(=O)c1ccc([N+](=O)[O-])cc1,inactive,inactive,inactive,inactive
O=C(/C=C/c1ccccc1)OCCCc1ccccc1,inactive,inactive,inactive,inactive
O=C(CCc1ccc(O)cc1)c1c(O)cc(O)cc1O,inactive,57.7 µM (active),inactive,inactive
C=C(C)C(=O)OCCCCCC,inactive,inactive,inactive,inactive
CC(C)(C)C(=O)OCOC(=O)[C@@H]1N2C(=O)[C@@H](NC(=O)[C@H](N)c3ccccc3)[C@H]2SC1(C)C,inactive,inactive,inactive,inactive
O=C(O)c1[nH]n(-c2ccc(S(=O)(=O)O)cc2)c(=O)c1N=Nc1ccc(S(=O)(=O)O)cc1,inactive,inactive,inactive,inactive
Cc1cccnc1,inactive,inactive,inactive,inactive
CC(=O)c1sc(C)nc1C,inactive,inactive,inactive,inactive
CCCCCCOC(=O)C(C)C,inactive,inactive,inactive,inactive
CCCCN1CCCC[C@H]1C(=O)Nc1c(C)cccc1C,inactive,inactive,inactive,inactive
NC(=O)c1cccnc1,inactive,inactive,inactive,inactive
Cc1cc(=O)oc2cc(O)ccc12,inactive,inactive,inactive,inactive
CCCCNC(N)=O,inactive,inactive,inactive,inactive
CC12CCC(C1)C(C)(C)C2O (stereo not given),inactive,inactive,inactive,inactive

SMILES,Potency [1],Potency [2],Potency [3],Potency [4]
O[C@@H]1CO[C@H]2[C@@H]1OC[C@@H]2O,inactive,inactive,inactive,inactive
CC(COC(=O)c1ccccc1)OC(=O)c1ccccc1 (stereo not given),inactive,inactive,inactive,inactive
O=C(O)CNC(=O)c1ccc(CO)o1,inactive,inactive,inactive,inactive
CC1=CC(C)C(C=O)C(C)C1 (stereo not given),inactive,inactive,inactive,inactive
Cc1ncc([N+](=O)[O-])n1CCO,inactive,inactive,inactive,inactive
COC(=O)CC(=O)C(C)(C)C,inactive,inactive,inactive,inactive
O=C(O)c1cc(O)c(O)c(O)c1,inactive,inactive,inactive,inactive
CCOC(N)=O,inactive,inactive,inactive,inactive
COc1ccc(C#N)cc1,inactive,inactive,inactive,inactive
OC/C(Br)=C(\Br)CO,inactive,inactive,inactive,inactive
COC(=O)c1ccc([N+](=O)[O-])cc1,inactive,inactive,inactive,inactive
Clc1sc(Cl)c(Cl)c1Cl,inactive,inactive,inactive,inactive
Nc1nnc(-c2cccc(Cl)c2Cl)c(N)n1,inactive,inactive,inactive,inactive
CCC(C)(C)C1CCC(O)CC1 (stereo not given),inactive,inactive,inactive,inactive
O=Cc1ccccc1O,inactive,inactive,35.6 µM (active) and inactive,inactive
O=C(O)c1cccc(Oc2ccccc2)c1,inactive,inactive,inactive,inactive
c1ccc2c(c1)c1cccc3ccc4cccc2c4c31,inactive,inactive,inactive,inactive
Oc1c(I)cc(I)c2cccnc12,inactive,inactive,inactive,inactive
Cc1ccc(C(=O)c2ccc(CC(=O)O)n2C)cc1,inactive,inactive,inactive,inactive
C[C@]12C(=O)OC(=O)[C@H]1[C@H]1C=C[C@@H]2C1,inactive,inactive,inactive,inactive
CC(N)CN (stereo not given),inactive,inactive,inactive,inactive
CC(C=O)c1ccccc1 (stereo not given),inactive,inactive,inactive,inactive
CC(=O)CCc1ccc(OC(C)=O)cc1,inactive,inactive,inactive,inactive
CCN(CC)c1ccc(C=O)c(O)c1,39.9 µM (active),inactive,35.6 µM (active),inactive

SMILES,Potency [1],Potency [2],Potency [3],Potency [4]
CC(=O)c1ccc(C(C)=O)cc1,inactive,inactive,inactive,inactive
O=C(Nc1cccc(Cl)c1)OCC#CCCl,inactive,inactive,inactive,inactive
CCCCOC(=O)COc1ccc(Cl)cc1Cl,inactive,inactive,inactive,inactive
CN(C)CCCNCCC#N,inactive,inactive,inactive,inactive
CN1C(=O)CC(c2ccccc2)C1=O (stereo not given),inactive,inactive,inactive,inactive
CCC(O)OC(O)CC (stereo not given),inactive,inactive,inactive,inactive
CC1CCc2cc(F)cc3c(=O)c(C(=O)O)cn1c23 (stereo not given),inactive,inactive,inactive,inactive
CC/C=C\CCCCCO,inactive,inactive,inactive,inactive
CCC1(c2ccccc2)C(=O)NCNC1=O,inactive,inactive,inactive,inactive
CCCCCCC=O,inactive,inactive,inactive,inactive
CCC(C(=O)NC(=O)NC(C)=O)c1ccccc1 (stereo not given),inactive,inactive,inactive,inactive
O=C1NC(=O)[C@@]2(CCOc3ccc(F)cc32)N1,inactive,inactive,inactive,inactive
Cc1ccc(C(C)C)cc1,inactive,inactive,inactive,inactive
CC1(C)C(=O)N(Br)C(=O)N1Br,inactive,inactive,inactive,inactive
Cc1cc(OCCOCC[N+](C)(C)Cc2ccccc2)ccc1C(C)(C)CC(C)(C)C,39.7 µM (active) and 17.4 µM (active),56.1 µM (active) and 30.9 µM (active),14.1 µM (active) and 8.71 µM (active),inactive
C1COC(NC(C2CC2)C2CC2)=N1,inactive,inactive,inactive,inactive
CC(=O)OC(C)(C)C1CC=C(C)CC1 (stereo not given),inactive,inactive,inactive,inactive
O=Cc1ccc(O)c(O)c1O,inactive,inactive,inactive,inactive
Fc1ccccc1[C@@H](F)COC1CCC(Nc2ncnc3[nH]ncc23)CC1 (stereo not given in full),inactive,inactive,inactive,inactive
CC(=O)c1ccc(O)cc1,inactive,inactive,inactive,inactive
CC(C)(C)c1n[nH]c(=S)n(N)c1=O,inactive,inactive,inactive,inactive
C=Cc1cccc(C)c1,inactive,inactive,inactive,inactive
COc1cc(NS(=O)(=O)c2ccc(N)cc2)ncn1,inactive,inactive,inactive,inactive
COc1ccccc1OC(=O)Oc1ccccc1OC,inactive,inactive,inactive,inactive
